Hits are enriched below; roughly 2.9% of the tested compounds scored in any of these assays.
MEKK2 WT-MEK5: modulators of MEK5 binding to wildtype MEKK2, primary screen, biochemical, multiplex bead flow cytometry, Alexa488-MEK5. Alexa488-MEK5 binding to MEKK2 WT; actives lie on both sides. binding response (% of control), % at 10 µM. 290,000 compounds, 1.1% hits. AID 1531, 2009; in the data active means binding response below about 67% or above about 130%
CRFR2-BP antag: antagonists of CRF-BP/CRF-R2 complex, primary screen, cell-based, HEK293, calcium dye fluorescence, uHTS; CRF-induced calcium fluorescence; inhibition, % at 11.8 µM; 350,000 compounds, 0.59% hits;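 active means inhibition of the ligand-induced calcium signal above about 50% at the single tested concentration, limit read from the data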
CRFBP-R2 agonist: agonists of CRF-BP/CRF-R2 complex, primary screen, cell-based, HEK293, calcium dye fluorescence, uHTS. calcium dye fluorescence (FLIPR); percent of saturating CRF peptide response. activation, % at 13.2 µM. CRF-binding protein / CRF receptor 2 complex (human). AID 588473, 2011. 350,000 compounds, 0.46% hits;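 active means activation of at least 50%, plus an integration ratio under a set limit after plate pattern correction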;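 further: plate controls were neutral control wells without compound for no effect and CRF at EC100 for full effect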
MEKK2 mut-MEK5: MEK5 binding signal on mutant MEKK2 PB1, primary screen, biochemical, multiplex bead flow cytometry, Alexa488-MEK5. AID 1530, 2009. Alexa488-MEK5 binding to MEKK2 mutant. percent response, % at 10 µM. 290,000 compounds, 0.35% hits; in the data active means percent response above about 24%, passing the limit was not always enough
MEKK3 PB1 HTS: modulators of MEKK3-MEK5 PB1 binding, primary screen, biochemical, wildtype MEKK3, multiplex bead flow cytometry, Alexa488-MEK5; Mitogen-activated protein kinase kinase kinase 3 (Homo sapiens), Q99759; bead-based flow cytometry, Alexa488-MEK5 binding to MEKK3; actives lie on both sides; 0 = blocked by unlabeled MEK5, 100 = vehicle; binding response (% of control), % at 10 µM; 290,000 compounds, 1.4% hits;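 active means binding response more than 3 SD above or below the average of its plate-row segment, actives on both sides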;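 further: Alexa488 bead fluorescence after subtracting the streptavidin-only scavenger bead signal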
ABCB6 inh 2: ABCB6 transporter inhibitors, primary screen, K562-ABCB6 cells, flow cytometry, MLPCN library; fluorescence ratio to DMSO, % at 10 µM; AID 602162, 2011; ATP-binding cassette sub-family B member 6 (Homo sapiens), Q9NP58; K562-ABCB6 porphyrin accumulation, 1 h; active compounds read low; 360,000 compounds, 0.19% hits;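 active means fluorescence ratio to DMSO below 75%, the collection mean minus 3 SD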;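 further: signal is porphyrin accumulated inside mitochondria; 100% equals median channel fluorescence of DMSO control wells; lower ratio means ABCB6 inhibition with less porphyrin fluorescence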
MEKK2wt confirm: modulators of MEK5 binding to wildtype MEKK2, confirmation, biochemical, single concentration, multiplex bead flow cytometry; shares compounds with MEKK3 PB1 HTS; binding response (% of control), % at 10 µM; 5,900 compounds, 2.4% hits; Alexa488-MEK5 binding to MEKK2 WT; actives lie on both sides; AID 1892, 2009; in the data active means binding response below about 16% or above about 210%; inactive means in between
MEKK2mut confirm: mutant MEKK2 PB1-MEK5 binding signal retest – biochemical, single concentration, multiplex bead flow cytometry, confirmation; 5,900 compounds, 2% hits; Alexa488-MEK5 binding to MEKK2 mutant; AID 1893, 2009; shares compounds with MEKK3 PB1 HTS; percent response, % at 10 µM; in the data active means percent response mostly above about 71%, no sharp cut-off; inactive means mostly below about 38%;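 further: higher means compound restores mutant binding toward wildtype level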
MEKK3 confirm: MEKK3 wild-type PB1 binding to MEK5, inhibitors, confirmation, biochemical, bead multiplex flow cytometry, single concentration, wildtype; shares compounds with MEKK3 PB1 HTS; Alexa488-MEK5 binding to MEKK3; active compounds read low; binding response (% of control), % at 10 µM; 5,900 compounds, 1.8% hits; AID 1894, 2009;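 active means binding response below 72% of control, or above a set upper limit, though filed actives all read lower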;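 further: 100% = DMSO only wells and 0% = binding blocked by excess unlabeled MEK5; lower values mean stronger disruption of MEK5 binding to MEKK3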
Active calls of the source: *; nt = no result shown; [ ] = another dose, or the depositor's remark.

SMILES | MEKK2 WT-MEK5 | CRFR2-BP antag | CRFBP-R2 agonist | MEKK2 mut-MEK5 | MEKK3 PB1 HTS | ABCB6 inh 2 | MEKK2wt confirm | MEKK2mut confirm | MEKK3 confirm
Cc1ccc2c(Cl)cc(Cl)c(OCC(=O)O)c2n1 | 113 | -4 | 0 | 1 | 129* | 96 | 95 | -3 | 95
CCOC(=O)c1sc(NC(=O)CN2C(=O)NC3(CCCCCCC3)C2=O)c(C(=O)OCC)c1C | 25*[inhibitor] | -27 | 1 | -11 | 35*[inhibitor] | 99 | 100 | 2 | 106
Cc1ccc2nc(Cl)c3cc(C(=O)N(CCN(C)C)Cc4ccco4)sc3c2c1 | 149* | -14 | 1 | 5 | 96 | 102 | 137 | 21 | 104
CC1CCN(CCCNC(=O)CCNC(=O)Cn2cnc3ccccc3c2=O)CC1 | 108 | 4 | 0 | 10 | 104 | 174 | nt | nt | nt
Cc1c(C(=O)OC(C)C)sc(N)c1C(=O)OC(C)C | 104 | 5 | 0 | 0 | 131* | 102 | 102 | -2 | 102
Cc1noc(C)c1COc1ccc(C(=O)OCc2nnc(-c3ccc(Cl)cc3)o2)cc1 | 2.0*[inhibitor] | -17 | 1 | -21 | 2.0*[inhibitor] | 92 | 100 | -3 | 103
Nc1c(Cl)ncnc1N/N=C/c1ccc(O)cc1 | 53*[inhibitor] | 16 | -2 | -11 | 51*[inhibitor] | 100 | 91 | 0 | 89
COc1ccccc1NC(=O)CN1C(=O)CSC(C)C1=O (stereo not given) | 96 | 16 | -2 | 0 | 79 | 101 | nt | nt | nt
COc1ccc(C2CC(c3ccccc3)=NN2S(=O)(=O)c2ccccc2)cc1 (stereo not given) | 103 | 8 | 4 | 50 | 20*[inhibitor] | 100 | 91 | -17 | 85
CCCCCCCNC(=O)C1(CC2CC(c3ccc(Cl)cc3)=NO2)CCNCC1 (stereo not given) | 158* | -5 | -1 | 11 | 106 | 97 | 150 | 22 | 105
COc1cc(O)c(C(CCN2CCOCC2)c2ccc(N(C)C)cc2)c(OC)c1 (stereo not given) | 90 | -15 | 0 | 10 | 90 | 104 | nt | nt | nt
Cc1c(CN2CCC(n3nccc3NC(=O)C3CC3)CC2)[nH]c2ccccc12 | 112 | -6 | -1 | 8 | 102 | 94 | nt | nt | nt
CCn1c(CNC(=O)c2ccccc2Br)nnc1SCC(=O)NC1=NCCS1 | 94 | 1 | 1 | -6 | 95 | 99 | nt | nt | nt
CC(=O)Nc1cccc(C(=O)OCc2csc(CC(=O)Nc3ccccc3C)n2)c1 | nt | 4 | -2 | nt | nt | 99 | nt | nt | nt
COc1ccc(OC)c(-c2csc(NC(=O)CSc3ccc([N+](=O)[O-])cc3)n2)c1 | 110 | 14 | 2 | 0 | 141* | 90 | 103 | -3 | 102
COc1ccc(CNCC(O)(c2ccc(Cl)cc2)c2ccc(Cl)cc2)cc1 | 154* | -54 | 8 | 10 | 105 | 94 | 167 | 26 | 106
O=[N+]([O-])c1ccc(Cl)c(S(=O)(=O)n2ccnc2)c1 | 118 | 11 | 1 | 28 | 130* | 96 | 105 | 4 | 103

Assay outcomes deposited in PubChem by several laboratories.
